Test results as given in PubChem BioAssay AID1851 (National Center for Advancing Translational Sciences (NCATS), 2009).
Hit rate of the full screen: of about 16,000 compounds, about 5,800 (36%) were called active. Not shown: some 23% with an inconclusive outcome. Calls come from the whole dose curve; as a rule, active = well fitted curve in the direction sought with a large enough effect; inconclusive = small, poorly fitted or top-dose-only effect, or effect the other way; inactive = no such curve, though single readings can be large or run the other way. The list shows a part of the results. Numbered stars: 1 amine (or outer) side, 2 acyl side, 3 side chain; on linkers, the order of the positions; unused ones are H or OH. Bridge positions count the residues as written; N and C are the ends. Square brackets hold non-standard residues; d marks the D form. Peptide text beside a SMILES is read from it. I, II: the chains in the order shown. Actinocin(9to1) = Cc1c2oc3c(C)ccc(C(=O)[*:1])c3nc-2c(C(=O)[*:2])c(N)c1=O; aThr = C[C@H](O)[C@H](N)C(=O)O; NMeV = CN[C@H](C(=O)O)C(C)C; Sar = CNCC(=O)O

Target: Cytochrome P450 2C19 (Homo sapiens) (UniProt P33261)
Test: Cytochrome panel assay with activity outcomes
Conditions: recombinant CYP, pro-luciferin dealkylation, luminescence, p450-cyp2c19; series mostly up to 57.1 µM; activity, negative = inhibition: at the top concentration
% is set by controls: 0 for no effect and ±100 for the full control effect.

Chain of Cytochrome P450 2C19 (Homo sapiens) (P33261 whole entry, looked up): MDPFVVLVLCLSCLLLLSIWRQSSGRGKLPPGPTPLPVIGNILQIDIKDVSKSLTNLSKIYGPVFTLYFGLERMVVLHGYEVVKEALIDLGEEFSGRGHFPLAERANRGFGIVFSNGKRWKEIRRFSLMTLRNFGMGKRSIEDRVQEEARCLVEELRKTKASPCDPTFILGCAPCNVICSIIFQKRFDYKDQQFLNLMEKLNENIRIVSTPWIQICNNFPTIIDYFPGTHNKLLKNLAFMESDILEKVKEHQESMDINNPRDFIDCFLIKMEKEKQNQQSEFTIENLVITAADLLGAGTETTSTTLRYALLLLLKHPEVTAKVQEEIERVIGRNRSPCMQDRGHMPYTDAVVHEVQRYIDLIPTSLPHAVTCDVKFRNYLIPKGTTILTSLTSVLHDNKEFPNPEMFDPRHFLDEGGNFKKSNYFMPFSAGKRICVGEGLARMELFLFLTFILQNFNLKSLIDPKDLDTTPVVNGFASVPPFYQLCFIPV

AC50, active:
Fc1ccc(-c2cnc(-c3cccs3)o2)cc1 6.31 µM
COc1ccc(CNc2ncncc2-c2cccc(C#N)c2)c(OC)c1 5.01 µM
COc1cccc(-c2ccc3ncnc(NC4CC4)c3c2)c1 1.26 µM
C=CCn1c(=O)c2c(nc(Br)n2Cc2ccccc2Cl)n(C)c1=O 0.794 µM
COCCN(C(=O)c1ccco1)c1nnc(-c2ccc(OC)cc2)s1 15.8 µM
Cc1ccccc1-c1nccc(NCc2cccnc2)n1 5.01 µM
CC(C)c1cc(C(F)(F)F)nc(NNc2nc(C(C)C)cc(C(F)(F)F)n2)n1 2.51 µM
Cc1cc(C)cc(N(C(=O)Cc2cccs2)C(C(=O)NC2CCCCC2)c2ccccn2)c1 (stereo not given) 15.8 µM
CC1=CC(=O)N(c2cccc(C(F)(F)F)c2)C1c1ccc(Cl)cc1 (stereo not given) 2.24 µM
Cc1c(C(=O)NC2CCCc3ccccc32)oc2ccc(S(=O)(=O)N3CCOCC3)cc12 (stereo not given) 11.2 µM
CCCC1C(=O)N(c2ccccc2)C1c1ccccc1 (stereo not given) 4.47 µM
O=c1cc(N2CCN(c3cccc(Cl)c3)CC2)[nH]c(=O)n1C1CCCCC1 2.51 µM
CO[C@@H]1COC(=O)C/C=C\[C@H](C)COC(=O)[C@H](Cc2ccccc2)NC(=O)C/C=C\[C@H]1C 2.51 µM
COC(=O)C1=C(C)NC(C)=C([N+](=O)[O-])[C@@H]1c1ccccc1C(F)(F)F 0.126 µM
CCCCOc1ccc(CNn2c(C)nc3ccccc3c2=O)cc1 0.112 µM
CC1CC(C)CN(C(=O)CSc2nnc(CSc3ncccn3)n2C)C1 (stereo not given) 14.1 µM
Clc1ccc(COn2c(-c3ccccc3)nc3ccccc32)cc1 0.141 µM
CC(Oc1ccc(Cl)cc1)c1ccnn1S(=O)(=O)c1ccccc1 (stereo not given) 0.501 µM
CCOC(=O)CSc1cc(CS(=O)c2ccc(Cl)cc2)nc(-c2ccccc2)n1 (stereo not given) 0.126 µM
Fc1ccc(Nc2ncncc2-c2ccccc2C(F)(F)F)cc1 7.94 µM
O=C(Nc1nccs1)C1Cc2ccccc2CN1S(=O)(=O)c1ccc(F)cc1 (stereo not given) 0.891 µM
CC1(C)Cc2c(ccc3ccccc23)C(=O)N1 10 µM
CCOC(=O)CSc1ncc(OC)c(Sc2ccc(Cl)cc2)n1 1.78 µM
Cc1ccc(C(=O)NC(=S)NCC2CCCO2)cc1 (stereo not given) 6.31 µM
COc1ccccc1CNc1ncncc1-c1ccccc1C 3.98 µM
CCCCCCOC(=O)C(C#N)c1nc2ccccc2nc1N1CCN(CC)CC1 (stereo not given) 8.91 µM
CCOc1ccc2[nH]c(=O)c(CN(CCc3ccccc3)C(=O)N3CCOCC3)cc2c1 11.2 µM
CNC(=S)N1CCN(c2cccc(OC)c2)CC1 7.08 µM
Cc1ccccc1NC(=O)CN1CCC(n2nnc3ccccc32)CC1 17.8 µM
O=c1c(CCc2ccccc2)nc2cnc(Oc3cccc(Cl)c3)nc2n1C[C@H]1CCCO1 20 µM
CN(C)S(=O)(=O)Oc1ccccc1C(=O)Nc1cccc(C(F)(F)F)c1 2 µM
CCCCn1nc2cc(C(=O)NCCCCc3ccccc3)ccc2c1OCC 22.4 µM
CCCCCCCCC(=O)N/N=C/c1cccc(Br)c1 2 µM
O=C(c1ccccc1)c1ccc(OCCn2cnc3ccccc3c2=O)cc1 1.58 µM
O=C(NCc1ccco1)c1ccccc1NS(=O)(=O)c1ccc(Br)s1 1.58 µM
O=C(NC(=S)N(CCCCO)C1CCCCC1)c1sc2ccccc2c1Cl 7.08 µM
COc1ccc2[nH]cc(CCNc3ncncc3-c3ccc(N(C)C)cc3)c2c1 1.58 µM
Cc1cccc(C)c1OC1(c2ccccc2)OC(=O)c2ccccc21 (stereo not given) 0.251 µM
O=S1(=O)CCN(c2ccccc2CC(c2c[nH]c3ccccc23)c2c[nH]c3ccccc23)CC1 3.16 µM
CNC(=S)NNC(=O)c1sccc1OCc1ccc(C)cc1 5.01 µM

AC50, inactive:
Cc1sc2nc(SCc3nc(-c4cccs4)no3)n(-c3ccccc3)c(=O)c2c1C

activity, negative = inhibition, inactive:
N[C@@H](C(=O)O)c1ccc(C(=O)O)c(O)c1 20.8%
CC[n+]1c(P(=O)([O-])c2ccccc2)[nH]c2ccccc21 -15.5%
CCCN(C(=S)Nc1ccccc1)C1CCS(=O)(=O)C1 (stereo not given) -23.4%
O=C(O)COc1ccc(OCCNC[C@@H](O)COc2ccccc2)cc1 -33.9%
COc1ccccc1CN1CC2(CCN(C(=O)c3cnccn3)CC2)C1 37.1%
COc1cccc(CNC(=O)C2CCN(S(=O)(=O)N3CCCCC3)CC2)c1 -23.7%
COc1cc(CN2CCCCC2)cc2cc(C(=O)O)c(=O)oc12 21% [at 11.4 µM]
CN1CCCC2(CCN(C(=O)c3cccn3C)CC2)C1 -6.51%
CCNc1ncc2nc(-c3cccs3)c(=O)n(CCc3ccccc3)c2n1 -40.1%
c1ccc(Nc2nc(-c3cccnc3)nc3ccccc23)cc1 -24.3%
Cc1cnc(CNc2cc(-c3ccccc3C)ncn2)cn1 -37.5%
O=C(NCC1CCCO1)C1c2ccccc2C(=O)N1Cc1ccc2c(c1)OCO2 (stereo not given) -28%
O=C(O)c1cccnc1 6.1% [at 25.6 µM]
CCC[C@H]1C(=O)N2C(N(C)C)=Nc3ccc(C)cc3N2C1=O -39.6% [at 25.6 µM]
COc1cccc(Nc2ncc3nc(CCc4ccccc4)c(=O)n(CCC#N)c3n2)c1 10.6%
Cc1cc2ccccc2nc1SCC(=O)Nc1nc(-c2ccccc2)cs1 -7.04%
COc1ccccc1-c1nc(N2CCOCC2)c2ccccc2n1 -12.8%
Cn1c(=O)c(-c2cc(F)cc(F)c2)nc2cncnc21 -31.9%
Cc1cc(=O)[nH]c2c1c(C)nn2C1CCOC(C)(C)C1 (stereo not given) -18.9%
Cc1cc(CNC(=O)[C@H]2C[C@@H]2[C@H](NP(=O)(c2ccccc2)c2ccccc2)c2ccccc2)nn1C -41.1%
C[N+](C)(C)CCO -4.75%
CN1CCN(CN2C(=O)C3C4C=CC(C3C2=O)C2C3C(=O)N(CN5CCN(C)CC5)C(=O)C3C42)CC1 (stereo not given) 27.4% [at 11.4 µM]
CS(=O)(=O)c1ccccc1-c1nc(-c2cc(C(F)(F)F)cc(C(F)(F)F)c2)no1 -26.9%
O=C(CCNC(=O)Cn1ccc2ccccc2c1=O)NCCCN1CCN(c2ccc(F)cc2)CC1 -10.9%
Brc1ccc(-c2nnc(-c3cccc(Br)c3)o2)cc1 -11.7%
CCS(=O)(=O)N1CCC(C(=O)NCCCOC)CC1 -13.8%
O=C(N=NC(=O)c1ccc2c(O)n(C3CCCCC3)c(O)c2c1)c1cccnc1 -21.3%
CC(=O)NCCNc1nc(-c2ccccc2C(F)(F)F)nc2ccccc12 -28.8%
CCN(CC)CCOc1ccc2nc(N(C)C)sc2c1 -20.4%
Cc1nn(C)c(C(=O)NNC(=S)Nc2ccc(Cl)cc2)c1[N+](=O)[O-] -9.31%
CN(C)C(=O)c1ccc(-c2cncnc2NC2CCNCC2)cc1 32.8%
NOCC(=O)O 26.6%
COc1ccc(-c2nc3cnc(N4CCN(C)CC4)nc3n(Cc3ccc(F)cc3)c2=O)cc1 10.3%
COCC(=O)Nc1c(I)c(C(=O)NC[C@@H](O)CO)c(I)c(C(=O)N(C)C[C@@H](O)CO)c1I -21.5% [at 25.6 µM]
COc1ccc(NC(=O)N2CCC3(CC2)CCN(C(=O)c2csnn2)CC3)cc1 6.58%
C#CCCCO/N=C1/C[C@@H](O)[C@@H](O)[C@@H]2[C@H]3C(=O)N(c4ccc(F)cc4F)C(=O)[C@@H]3CC[C@H]12 14.9% [at 11.4 µM]
O=c1c(-c2ccccc2)nc2cnc(N3CCOCC3)nc2n1C[C@H]1CCCO1 -4.21%
Cc1ccc(S(=O)(=O)CCc2nnc(NC(=O)COc3cccc(C)c3)s2)cc1 5.12%
COc1ccc(Oc2ncc3ncc(=O)n(CCc4ccccc4)c3n2)cc1 -24.1%
Cc1c2oc3c(C)ccc(C(=O)N[C@@H]4C(=O)N[C@@H](C(C)C)C(=O)N5CCC[C@@H]5C(=O)N(C)CC(=O)N(C)[C@@H](C(C)C)C(=O)O[C@H]4C)c3nc-2c(C(=O)N[C@@H]2C(=O)N[C@@H](C(C)C)C(=O)N3CCC[C@@H]3C(=O)N(C)CC(=O)N(C)[C@@H](C(C)C)C(=O)O[C@H]2C)c(N)c1=O (I: [aThr]V[dP][Sar][NMeV] / II: [aThr]V[dP][Sar][NMeV]; ester I:1-I:C, II:1-II:C; linker I:N-II:N via Actinocin(9to1)) -4.79%
CCC(=O)NNC(=O)CCC(=O)Nc1ccccc1 -11.9%
C=CC1=C(C(=O)O)N2C(=O)[C@@H](NC(=O)/C(=N\OCC(=O)O)c3csc(N)n3)[C@@H]2SC1 21.8% [at 25.6 µM]
O=c1c(-c2ccccc2)nc2cnc(N3CCNCC3)nc2n1-c1ccccc1 -29.6%
Cc1nc2ccc3nc(NC(=O)c4ccc(S(=O)(=O)N5CCOCC5)cc4)sc3c2s1 -28.8%
